# IEC-6 tox: counter-screen for KLF5 inhibitors: cytotoxicity in IEC-6 cells; IEC-6 cytotoxicity, luminescence viability; inhibition, % at 5 µM; actives 0.78% (n = 290,000); AID 1825; in the data active = inhibition above about 22%;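 also: 0% = plate median of test compound wells and 100% = cytotoxic reference compound wells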
# Ba/F3 V617F tox: loss of viability in JAK2V617F-driven Ba/F3 cells; Ba/F3 EpoR-JAK2V617F viability, ATP luminescence; inhibition, % at 5.6 µM; actives 1.1% (n = 220,000);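 active = inhibition above the campaign mean plus 3 SD over all tested compounds, cut at about 24% in these data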;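 also: cytokine-independent growth of Ba/F3 cells driven by EpoR plus mutant JAK2; 0% = DMSO-treated cells and 100% = JAK inhibitor I control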
# BaF3 parental: counter-screen for JAK2V617F inhibitors: parental Ba/F3 viability inhibitors; CellTiter-Glo ATP luminescence; inhibition, % at 5.6 µM; actives 1.1% (n = 220,000); AID 1486;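 active = inhibition above a per-campaign cutoff, the mean inhibition of all tested compounds plus 3 SD, cut at about 27% in these data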;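 also: 0% = DMSO wells and 100% = JAK Inhibitor I control wells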
# KLF5 inhibitor: suppresses KLF5 promoter-driven expression; actives 0.23% (n = 290,000); AID 1700; DLD-1 KLF5 promoter-luciferase reporter, luminescence; inhibition, % at 5 µM;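 active = inhibition above a per-plate limit of that plate's mean compound inhibition plus 3 SD, cut at about 60% in these data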;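 also: 0% = DMSO wells and 100% = LY294002 at 200 µM; higher means less KLF5 promoter-driven luciferase light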
# APP 5UTR inh: APP translation inhibition; SH-SY5Y APP 5'UTR-luciferase reporter, luminescence; inhibition, % at 2 µM; actives 0.82% (n = 190,000); AID 1285;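 active = inhibition above a set limit, derived from the sample mean plus 3 SD, cut at about 45% in these data; inconclusive = one replicate passes the limit while the other fails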
# aSyn 5UTR inh: MLPCN primary screen, SNCA 5' untranslated region; alpha-synuclein 5'UTR reporter, inhibitor activity; actives 0.82% (n = 300,000); inhibition, % (tested at 7.5 µM); in the data active = inhibition above about 60%; inconclusive = no clear call, values can overlap the other calls;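 also: H4 neuroglioblastoma cells stably carrying SNCA 5'UTR luciferase fusion; 0% = DMSO wells and 100% = positive control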
# Active calls of the source: *; ? = inconclusive; · = not tested or not shown. Rows were chosen to be rich in hits. Some 2.2% of all compounds tested hit in one or more screens of this group.
SMILES,IEC-6 tox,Ba/F3 V617F tox,BaF3 parental,KLF5 inhibitor,APP 5UTR inh,aSyn 5UTR inh
COc1ccccc1NC(=O)N1CCCC1,0.6,5.4,3.6,-12.6,-0.1,3.1
COc1ccc(C2CC(c3c(O)cc(C)oc3=O)=NCCS2)c(OC)c1 (centres undefined),6.1,-3.3,1.1,-47.9,93.1*,·
COc1ccccc1C(=O)Nc1ccnn1C1CCN(Cc2ccn[nH]2)CC1,-7.6,·,·,-24.0,·,-5.1
CSc1ccc2c(c1)N(CCC1CCCCN1C)c1ccccc1S2 (centres undefined),·,-0.4,6.3,-10.2,-0.9,109.5*
Cc1nn2cc(-c3ccccc3)nc2[nH]c1=O,-7.4,-1.3,-0.1,-44.2,-3.4,-31.5
CC(C)CCNc1nc(N)c([N+](=O)[O-])c(NCC2CCCO2)n1 (centres undefined),0.0,-0.5,6.6,13.6,-18.6,61.6*
Cc1ccc(OCC(=O)Nc2ccc3c(c2)nc(CCN2CCN(C)CC2)n3C)cc1,-1.4,-0.4,1.9,-8.4,·,105.3*
Nc1nonc1C(=O)NCCNCc1ccccc1OCc1ccccc1F,1.8,3.9,7.3,10.0,-4.4,-11.4
COc1cc(SC)ccc1C(=O)Nc1ccc(C)cc1,2.4,-1.5,5.0,-69.8,-184.2,-141.6
O=C(O)c1ccccc1C(=O)c1ccc(-c2ccccc2)cc1,-2.6,·,·,-77.2,·,-5.5
Cn1nnnc1Sc1ncnc2scc(-c3ccc(F)cc3)c12,31.0*,26.7*,6.8,-3.4,-0.1,-88.9
COc1cc(C(=O)N/N=C(\c2ccccc2)c2ccccn2)cc(OC)c1OC,10.1,5.5,6.5,29.2,82.0*,81.3*
COc1ccc(C(=O)/C=C/N(C)C)cc1OC,-2.3,4.5,5.3,15.2,8.0,·
Cc1cccc(CC(=O)NCC(=O)NCc2cc(=O)n(C)c(=O)n2C)c1,-1.0,·,·,-49.1,·,-4.8
O=C(N/N=C/c1c[nH]c2ccccc12)C1COc2ccccc2O1 (centres undefined),-3.7,1.6,2.5,4.2,26.2,75.6*
NS(=O)(=O)c1ccc(Oc2ccc(S(N)(=O)=O)cc2)cc1,-2.3,5.6,9.3,-44.5,-15.0,7.9
CC(C(=O)c1ccc(-c2ccccc2)cc1)[n+]1ccccc1 (centres undefined),-1.4,47.0*,63.6*,-5.8,1.7,12.5
Cc1ccc(/C=C2\SC(=S)N(CCCC(=O)Nc3ccccn3)C2=O)cc1,-0.4,-2.3,0.4,28.9,55.3*,106.8*
NNC(=O)c1oc2ccccc2c1-n1cccc1,8.2,5.6,9.1,-16.3,61.9*,2.0
CCSC1=C(C#N)C(c2ccc(C)s2)CC(=O)N1 (centres undefined),-1.4,-2.1,0.0,-3.5,-2.2,18.4
CC(NS(=O)(=O)c1ccc2c(c1)C(=O)c1cc(S(=O)(=O)NC(C)C(=O)O)ccc1-2)C(=O)O (centres undefined),-3.1,·,·,-11.6,·,2.8
O=C(Nc1ccc(Cl)cc1)/C(=C/c1ccc([N+](=O)[O-])cc1)c1nc2ccccc2s1,1.2,-2.4,-1.5,3.8,96.0*,·
COc1cc(-c2nnc(SCC(=O)N(Cc3ccccc3)C(C)(C)C)o2)cc(OC)c1OC,6.3,1.7,96.4*,-8.9,-1.9,0.3
COC(=O)c1[nH]c2c(c1C)C(=O)CC(c1cc(OC)ccc1OC)C2 (centres undefined),5.6,3.1,4.5,4.8,0.1,-29.1
O=C(Nc1ncc(Cc2cccc([N+](=O)[O-])c2)s1)c1ccco1,6.1,17.9,27.2*,3.4,-46.8,-4.9
SMILES,IEC-6 tox,Ba/F3 V617F tox,BaF3 parental,KLF5 inhibitor,APP 5UTR inh,aSyn 5UTR inh
COc1ccc(C(=O)/C=C2\NCCc3cc(OC)c(OC)cc32)cc1OC,3.6,·,·,-31.0,·,64.1*
Oc1ccc(-c2csc(-c3cccnc3)n2)cc1O,15.9,40.8*,37.1*,-110.2,·,-96.1
COc1ccc(C(=S)N2CCN(c3cccc(Cl)c3)CC2)c(OC)c1,53.6*,71.2*,40.8*,39.7,83.6*,42.9
FC(F)(F)c1ccc2c(c1)n(Cc1ccccc1)c1[n+]2CCCCC1,-2.7,22.0,34.5*,-9.3,-5.1,15.3
CCc1ccc(C(C(=O)NC2CCCC2)N(C(=O)c2csnn2)C2CC2)cc1 (centres undefined),-3.8,·,·,-19.5,·,-7.3
C=C(C)COc1ccc(-c2n[nH]c(C)c2-c2ccc(Br)cc2)c(O)c1,-0.1,-2.5,1.5,6.3,67.0*,19.3
Cc1cc(C)c(/C=N/NC(=O)c2nnn(-c3nonc3N)c2CN2CCC(C)CC2)c(C)c1,-4.7,·,·,-5.5,·,0.9
Cn1c(CCNC(=O)c2ccccc2F)nnc1SCC(=O)Nc1nncs1,-6.1,·,·,5.6,·,-17.6
O=C(/C=C/c1ccc(O)cc1)c1ccc(NC2=C(N3CCCCC3)C(=O)c3ccccc3C2=O)cc1,-3.5,2.4,1.9,45.7,-21.7,-34.6
O=C(CCCC(=O)N(c1ccc(F)cc1)C(C(=O)NC1CCCC1)c1ccc(O)cc1)Nc1ccccn1 (centres undefined),-4.8,·,·,-21.1,·,3.3
CC1Cc2ccccc2N1C1=CC(=O)CCC1 (centres undefined),3.3,54.1*,65.8*,-14.5,-35.8,-17.7
O=C(c1ccccc1)N1CCCCC(Cl)C1=O (centres undefined),-2.7,-1.6,-0.9,-22.1,-3.1,-6.6
O=Cc1cc2ccccc2nc1SCc1ccc(Cl)c(Cl)c1,1.3,-3.5,-1.4,-18.1,8.2,109.1*
O=c1cc(-c2c(F)c(F)c(F)c(F)c2F)oc2ccccc12,-2.3,0.1,9.2,-16.1,13.1,-39.4
CCN(CC)S(=O)(=O)c1ccc(N/N=C(\C)c2ccc(OC)cc2O)nc1,-3.1,1.4,-2.7,19.7,·,78.2*
CN(C)c1cc[n+](CC(=O)N2c3ccccc3Sc3ccccc32)cc1,3.3,23.8*,37.3*,-0.8,3.0,·
O=C(Cn1c2[n+](c3ccc(C(F)(F)F)cc31)CCCCC2)c1cccc([N+](=O)[O-])c1,6.3,1.2,79.8*,-26.1,3.6,-11.8
COc1ccc(CCNC(=O)CCn2c(=O)c3cccn3c3ccc(F)cc32)c(OC)c1OC,-0.8,·,·,13.0,·,-9.2
Cc1csc2ncc(C(=O)N3c4ccccc4CC3C)c(=O)n12 (centres undefined),4.0,-1.7,38.5*,-24.2,-2.3,-24.0
CC(C)c1ccc(CNC(=O)C2CCCN2S(=O)(=O)c2ccccc2)cc1 (centres undefined),3.8,·,·,-3.2,·,2.0
CN(C(=O)OC(C)(C)C)c1ccc(-c2nc3ccccc3s2)cc1,·,·,·,·,·,104.2*
COc1ccc(-c2cn(-c3ccccc3)nc2C(=O)O)cc1OC,1.3,·,·,-33.6,·,13.3
CN(CC(=O)NCc1ccco1)S(=O)(=O)c1ccc(F)cc1,5.1,·,·,-10.1,·,3.9
Cc1ccc(NC(=O)CCn2c(=O)c3cccn3c3ccccc32)c(C)c1,-7.5,·,·,-23.0,·,-17.8
Cc1c(Cl)cccc1NC(=S)N=Nc1c(O)n(CN2CCOCC2)c2ccccc12,16.2,6.7,6.3,-20.9,45.8*,64.5*
